Consider 93 compounds from PubChem BioAssay AID2315 (National Center for Advancing Translational Sciences (NCATS), 2010).

In all, about 290,000 compounds went through this assay and about 27,000 (9.3%) were called active. Rule as the data show it: active = inhibition mostly above about 28% (no sharp cut-off); inactive = mostly below about 43%. The sample as a whole holds a higher share of actives than the screen did.

The assay in a line: A qHTS for Small Molecule Inhibitors of Shiga Toxin. Also: 0% is about no effect. Conditions: Vero cells, Shiga toxin protein synthesis inhibition reporter; at 38.7 µM, stronger effect = higher value. Background: qHTS replaces the single test concentration by a dilution series.
Regarding `O=S(=O)(N/N=C\c1cccn1-c1ccccc1)c1ccc2ccccc2c1`, the inhibition (usually the drop in the measured response relative to a control, in per cent) is -11.6% (inactive).

As to `Cc1ccc2c(c1)N(C(=O)CCC(=O)NCc1cccnc1)CCO2`, the inhibition was 3.18% (inactive). Take `Cc1cc(C)nc(N/N=C/c2c(C)oc3ccccc23)n1`: the inhibition was 29.2% (inactive). The result for `COc1cccc(CNC(=O)COc2cc(O)c3c(c2)OC(C)(C)CC3=O)c1` reads 7.09% (inactive). Consider `COc1ccc(CCNC(=O)CCCCCNC(=O)N2CCn3c2nc2ccccc23)cc1OC`, for which the inhibition was 4.93% (inactive). For the compound `COc1ccc(S(=O)(=O)N2CCOCC2)cc1C(=O)Nc1nc2ccccc2s1`, the inhibition was -1.04% (inactive).

For `O=C(NCCN1CCOCC1)c1ccc2c(c1)N(Cc1ccc(Cl)cc1)CCS2`, the inhibition is -14% (inactive). The result for `COc1ccccc1C(=O)Nc1ccnn1C1CCN(Cc2cnn(C)c2)CC1` reads 14.1% (inactive); that for `O=C(Nc1cccc(OC(=O)N2CCCCC2)c1)N1CCOCC1`, -5.26% (inactive).

In the case of `CC(C)CCn1cnc2c1c(=O)n(CC(=O)NC(N)=O)c(=O)n2Cc1ccccc1`, the inhibition was 6.66% (inactive). `Cn1c(CCN2CCCC2)nc2cc(NS(=O)(=O)c3ccccc3)ccc21`: the inhibition is 0.447% (inactive). For the compound `CC(C)Oc1ccc(/C=N/NC(=O)c2nnn(-c3nonc3N)c2CN(C)C2CCCCC2)cc1`, the inhibition is -5.14% (inactive). Turning to `CCC1=NN2C(=N)/C(=C/c3cc(C)n(-c4ccccc4)c3C)C(=O)N=C2S1`, the inhibition is 6.12% (inactive). In the case of `CC(C)c1cc(C(N)=O)c(NC(=O)c2cccc(COc3ccc(Br)cc3)c2)s1`, the inhibition was 199% (active). Then `CCCCc1ccc(NC(=O)NCc2cccnc2)cc1`, with 6.04% (inactive); and `CC(C)c1ccc(Cc2nnc(NCCCO)[nH]c2=O)cc1`, with -6.37% (inactive). Then `C[C@H](C(=O)CC(=O)OC(C)(C)C)[C@H](O)c1ccc(C(F)(F)F)cc1`, with 1.74% (inactive); and `Cc1ccc2[nH]c(=O)c(CC(=O)O)c(-c3ccccc3)c2c1`, with 1.65% (inactive); and `Cn1c(=NC(=O)c2cnccn2)sc2ccccc21`, with 48.7% (active).

Consider `Cc1c(C(=O)N2CCN(c3ccc(F)cc3)CC2)oc2c1C(=O)CCC2`, for which the inhibition was -4.3% (inactive). In the case of `c1ccc(CSc2nnc(-c3ccco3)n2Cc2ccccc2)cc1`, the inhibition is 94.3% (active).

In the case of `Cc1ccc(OS(=O)(=O)c2ccc(-c3csc(C)n3)s2)c(C)c1`, the inhibition is -11.1% (inactive). As for `Cc1cccc(NC(=O)c2ccc([N+](=O)[O-])o2)c1`, the inhibition was 55.5% (active). With `CCCCC(C(=O)NC(C)(C)C)N(Cc1ccccc1)C(=O)c1snc(C(N)=O)c1N` (stereo not drawn), the inhibition is -1.85% (inactive).

On to `O=C(CSc1nnnn1C1CCCC1)Nc1ccc2c(c1)OCCO2`, for which the inhibition is 129% (active).

Regarding `O/N=C(\C[n+]1ccccc1)c1ccc(Br)cc1`, the inhibition is 13.2% (inactive). In the case of `NC(=O)c1nsc(C(=O)N(CCCN2CCOCC2)C(C(=O)NC2CCCCC2)c2ccc(Cl)cc2)c1N` (stereo not drawn), the inhibition is -2.14% (inactive). Regarding `COc1ccc(NC(=O)c2cnc(NS(=O)(=O)c3ccccc3)nc2)cc1`, the inhibition is -13.6% (inactive). For `CC(=O)Oc1ccc2c(=O)oc(-c3ccc([N+](=O)[O-])cc3)nc2c1`, the inhibition is -6.54% (inactive).

Take `O=C(CN1CCN(c2ccc(Cl)cc2)CC1)c1ccccc1`: the inhibition is 12.6% (inactive). Consider `CCOc1ccccc1NC(=O)CCc1nnc2ccc(NCc3ccco3)nn12`, for which the inhibition was -9.81% (inactive). With `COc1ccc(-c2noc(-c3ccc(C)cc3)n2)cc1`, the inhibition was 79% (active). `Cc1nn(CC(=O)N2CCCCC2)c(=O)c2nn(-c3ccccc3)c(C)c12`: the inhibition is -2.2% (inactive).

For the compound `O=C(COC(=O)CCc1c[nH]c(=O)[nH]1)Nc1ccccc1Cl`, the inhibition was -3.38% (inactive). The result for `C=CCc1ccccc1OCC(=O)N/N=C/c1ccccc1OCC` reads 13.2% (inactive). Take `CC(=O)Oc1ccc(NC(=O)CCC2CCCCC2)c(C(=O)O)c1`: the inhibition is 9.77% (inactive). On to `CCn1c(SCC(=O)Nc2nccs2)nnc1-c1ccncc1`, for which the inhibition was -7.47% (inactive).

For the compound `Nc1nc(CC(=O)CSc2ccc(Cl)cc2)nc(Nc2ccc(F)cc2)n1`, the inhibition is -6.2% (inactive). As for `CCOc1ccc(C)cc1S(=O)(=O)NC1CCCCCC1`, the inhibition was -4.32% (inactive). Regarding `CCOc1ccc(OCC(=O)Nc2c3c(nn2C(C)(C)C)CS(=O)(=O)C3)cc1`, the inhibition is -5.61% (inactive).

For `N#Cc1ccc(Cn2cc(C(=O)c3ccco3)c3ccccc32)cc1`, the inhibition is 92.3% (active). On to `Cc1cccc(NS(=O)(=O)c2ccc([N+](=O)[O-])cc2)n1`, for which the inhibition is 12.1% (inactive). For `O=C(c1cccc(N2CCCC2=O)c1)N1CCOCC1`, the inhibition is 20.2% (inactive).

Regarding `CS(=O)(=O)N(CC(=O)N1CCOCC1)c1cccc(Cl)c1Cl`, the inhibition was 1.97% (inactive). As for `CC(NC(=O)c1cccc2ccccc12)c1ccc2c(c1)CCCC2` (stereo not drawn), the inhibition was -3.09% (inactive). With `COC(=O)c1cc(-c2cccs2)nc2ccccc12`, the inhibition was -1.63% (inactive).

With `CN(CC1CCCO1)S(=O)(=O)c1ccc(C(=O)Nc2ccc(F)cc2)cc1` (stereo not drawn), the inhibition is 11.9% (inactive). As to `CSc1nnc2ccc(-c3ccc(C)cc3)nn12`, the inhibition was 5.52% (inactive).

Consider `CCOc1ccc(OCc2cccc(C(=O)N(CC)CC)c2)cc1`, for which the inhibition was 160% (active). Then `O=C(Nc1nnc(-c2ccccc2)o1)c1cc(-c2cccs2)nc2ccccc12`, with -9.05% (inactive); and `Cc1ccc2c(c1)N(CC(=O)N1CCOCC1)C(=O)CO2`, with -3.54% (inactive); and `Cn1c(CNC(=O)c2ccco2)nnc1SCC(=O)N1CCN(c2ccccc2)CC1`, with 4.34% (inactive). Consider `COC(=O)CCC(=O)N1CCCC(CO)(Cc2ccccc2)C1` (stereo not drawn), for which the inhibition was 110% (active). The result for `COCC(=O)Nc1c(C(=O)N2CCCC2)oc2ccccc12` reads 3.56% (inactive); that for `CN(C)c1ccnc(Nc2ccc(F)cc2)c1C#N`, 7.86% (inactive). On to `c1ccc(-c2cn3c(n2)CCc2ccc4cccnc4c2-3)cc1`, for which the inhibition is -6.84% (inactive).

With `Cc1cc(Cl)c2oc(C(=O)N(C)C(C)c3ccccn3)c(C)c2c1` (stereo not drawn), the inhibition is 50.1% (active). As to `COc1ccccc1C(=O)NC(=S)NC12CC3CC(CC(C3)C1)C2`, the inhibition was -21.8% (inactive).

Turning to `COc1ccccc1C(=O)N/C(=C/c1ccc2c(c1)OCO2)C(=O)Nc1cccc(C(=O)O)c1`, the inhibition is -9.43% (inactive). On to `CCOc1cc(C2C(C(=O)c3ccco3)=C(O)C(=O)N2Cc2ccccc2)ccc1O` (stereo not drawn), for which the inhibition is -8.41% (inactive).

Turning to `O=C(C1CC(=O)N(c2ccc(Br)cc2)C1)N1CCCC1` (stereo not drawn), the inhibition was -22.5% (inactive). For `c1ccc(-n2nc3ccccc3n2)cc1`, the inhibition is 25.4% (active).

For `CCCOc1ccc(C2=CSC3=NCCN23)cc1Cl`, the inhibition was -7.6% (inactive).

Turning to `CN(C)S(=O)(=O)N1CCC(Oc2cccc(C(=O)NCCCC3CCCC3)c2)CC1`, the inhibition is 56.6% (active). The result for `COC(=O)c1sc(NC(=S)NC(=O)c2ccc(C)cc2)nc1C` reads 38.9% (inactive). Regarding `COc1ccccc1CCNC(=O)C1CCN(C(=O)/C=C/c2ccccc2)CC1`, the inhibition is 39.9% (inactive).

As to `Nc1nonc1-n1nnc(C(=O)N/N=C\c2ccncc2)c1CN1CCCCC1`, the inhibition was -10.8% (inactive). Then `COc1ccc(NS(=O)(=O)c2ccc(NC(=S)NC(=O)CC(C)C)cc2)cc1`, with -7.41% (inactive); and `C=CCn1c(SCC(=O)NCC2CCCO2)nc2sc(C)c(C)c2c1=O` (stereo not drawn), with -9.53% (inactive). Then `C=CCNC(=O)c1csc(-c2ccccc2)n1`, with 11.1% (inactive); and `CCn1c(C)cc(=O)cc1-c1ccc(Cl)cc1`, with -5.82% (inactive).

Consider `CCc1nc2cccnc2n1-c1ccc(C(=O)O)cc1`, for which the inhibition is -6.32% (inactive).

As to `Cc1cc(C)cc(NC(=O)CN2C(=O)c3ccccc3C2=O)c1`, the inhibition was -7.16% (inactive). Turning to `O=C(CSCc1ccc(Cl)cc1)N1CCCCC1`, the inhibition was 91.4% (active). Regarding `O=C(Nc1ccc(Cl)cn1)Nc1cccs1`, the inhibition was 65.7% (active). On to `O=C(NCCCn1ccnc1)c1cc(Br)c(Br)s1`, for which the inhibition was -8.29% (inactive). For `N/C(=N\OC(=O)c1ccc([N+](=O)[O-])cc1)c1ccccn1`, the inhibition is 71% (active). In the case of `O=C(NCCCc1ccccc1)c1cc(COc2c(F)cccc2F)on1`, the inhibition is 78.1% (active). The result for `Cc1[nH]c2ccccc2c1C(=O)COC(=O)c1c(-c2ccccc2)noc1C` reads -2.62% (inactive). On to `CC(C)CNC(=O)COC(=O)/C=C/c1ccco1`, for which the inhibition was -5.59% (inactive). Regarding `CCCCOP(=O)(c1ccc(N(C)C)cc1)C(O)c1cc(OC)ccc1OC` (stereo not drawn), the inhibition was -2.17% (inactive). For the compound `COCCn1cnc2c1c(=O)n(CC(=O)NN)c(=O)n2Cc1ccccc1`, the inhibition is 14.2% (inactive).

In the case of `O=C(O)CCc1cccnc1`, the inhibition was -4.95% (inactive). As to `O=C(Nc1ccc(S(=O)(=O)N2CCOCC2)cc1)c1ccc2ncsc2c1`, the inhibition is 64.5% (active). In the case of `C#CCOc1ccc(/C=C2/C(=O)ON=C2C)cc1OCC`, the inhibition is 13.8% (inactive). Then `Cc1cccc(N2C(=O)c3cccnc3C2=O)c1`, with 23.8% (inactive); and `Cc1ccc(CN(C)Cc2cc(=O)oc3cc(C)c(Cl)cc23)cc1`, with 7.75% (inactive); and `COc1cccc(C(=O)Nc2nnc(S(=O)(=O)N3CCOCC3)s2)c1`, with 7.84% (inactive). As for `C/C(N)=C(/C#N)C(=O)COC(=O)c1cc(-c2ccc(C)cc2)nc2ccccc12`, the inhibition is 53.2% (active). On to `CCCCC(=O)N/N=C(\C)CC(=O)Nc1cc(Cl)ccc1OC`, for which the inhibition was 2.31% (inactive). With `Cc1c(C)c2ccc(OCC(=O)N3CCN(c4cccc(Cl)c4)CC3)cc2oc1=O`, the inhibition was -20.7% (inactive). `O=C(Cc1ccc([N+](=O)[O-])cc1)Nc1ccc(C(=O)N2CCOCC2)cc1`: the inhibition was 7.91% (inactive). In the case of `O=C(CSc1nccc(=O)[nH]1)Nc1ccc(N2CCOCC2)c(Cl)c1`, the inhibition was -5.56% (inactive).
